# Experimental data published in PubChem BioAssay AID435019 (Southern Research Specialized Biocontainment Screening …, 2010).
# Among all 2,300 compounds or so, about 1,200 (52%) were called active. The rule behind the calls is not given here. The set was probably picked from earlier hits. This is one part of the list. A call without a number means that no potency is given here. Potency and affinity values are given separately.
# Assay: mammalian cell cytotoxicity, dose response, cytotoxicity control for M. tuberculosis inhibitor project (AID 435019);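 note: lower values mean fewer viable cells so more cytotoxicity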
# Conditions: cytotoxicity counter-screen; series mostly up to 40 µM
row,SMILES,outcome
1,CCOC(=O)CSc1ncc(OC)c(Sc2ccc(OC)cc2)n1,inactive
2,Cc1ccc(-c2c[n+](CC(=O)N3c4ccccc4Sc4ccccc43)c3n2CCC3)cc1,inactive
3,C=CCN1CC[C@]23c4c5ccc(O)c4O[C@H]2/C(=N/NC(=O)c2ccccc2)CC[C@@]3(O)[C@H]1C5,inactive
4,CCOC(=O)c1sc2ncnc(NCC(c3cccs3)N(C)C)c2c1C (centres undefined),inactive
5,Cc1c(Cl)c([N+](=O)[O-])nn1Cc1ccc(C(=O)N/N=C\c2cccc(Br)c2)o1,inactive
6,Cc1cc(C(=O)N/N=C/c2ccc(-c3ccc([N+](=O)[O-])cc3Cl)o2)n[nH]1,inactive
7,CCn1c(SCC(=O)Nc2ccc3c(c2)oc2ccccc23)nnc1-c1ccc(N)cc1,inactive
8,CCSCc1nnc(SCC(=O)Nc2cccc(SC)c2)n1C,inactive
9,Clc1cc(Cl)cc(Nc2ncn[nH]2)c1,inactive
10,C/C(CC(=O)Nc1ccc(C)c(Cl)c1)=N\NC(=O)Cc1cnc(N)s1,inactive
11,COc1ccc(C(C)=O)cc1COC(=O)c1ccc2ccccc2n1,inactive
12,Cc1ccc(C)c(NNC(N)=S)c1,inactive
13,COc1ccc(CCNc2cc(-c3ccccc3)nc3ncnn23)cc1,inactive
14,O=c1c2c(nc3nc(NCc4ccc(Cl)cc4)[nH]n13)CCC2,inactive
15,COC(=O)CCCCC1SCC(NC(=O)c2ccccc2)C1=O (centres undefined),inactive
16,N#Cc1ccc(CN2CCN(CC(=O)NCCc3ccc(Cl)cc3Cl)CC2)cc1,inactive
17,COc1ccc(SN=C2C(C)=CC(=O)C=C2C)cc1,inactive
18,COC(=O)C1C(O)C(C)C(O)C(C)/C=C\C=C(/C)C(=O)Nc2c(C)c(OC(C)=O)c3c(c2O)C(=O)C(C)=C2OCOC(=C23)/C(C)=C/C(C)(O)C(O)C(C)C1O (centres undefined),inactive
19,C/C(=N/Nc1ccnc2cc(Cl)ccc12)c1ccc(O)cc1,inactive
20,CCc1ccc(/C(C)=N/Nc2cc(Cl)nc(C)n2)cc1,inactive
21,Cc1ccc2c(c1)nnn2C1CCN(CC(=O)N2CCN(c3ccc(F)cc3)CC2)CC1,inactive
22,c1ccc(CCN2CN=C(Nc3nc4ccccc4o3)NC2)cc1,inactive
23,C/C(O)=C\c1nc2ccccc2oc1=O,inactive
24,CN1CCC(=NNC(=O)C(=O)Nc2ccccc2F)CC1,inactive
25,O=C(CCN1C(=O)/C(=C/c2ccccc2)SC1=S)Nc1ccccn1,inactive
26,O=C(COC(=O)C1=COCCO1)Nc1cccc(Oc2ccccc2)c1,inactive
27,CCOc1ccc2nc(/N=C/c3nc(-c4ccccc4)oc3O)sc2c1,inactive
28,Cc1ccc(-c2nnc(C)c(N3CCCC3)n2)cc1,inactive
29,O=C(c1cc2ccccc2o1)N1CCN(S(=O)(=O)c2ccc(Cl)s2)CC1,inactive
